Holding throughout (experiment): qHTS profiling for inhibitors of Plasmodium falciparum proliferation (AID 504749); note: nearly all actives have a fitted effect of over 60% in size
What all share (details): P. falciparum in erythrocytes, SYBR Green DNA, 72 h; series mostly up to 28.7 µM
A general note: qHTS replaces the single test concentration by a dilution series.

One assay has as its system CP262. Put shortly:
(§1)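 In a 72 h erythrocytic culture (37 C, humidified, 5% CO2) at 2.5% hematocrit and 0.3% starting parasitemia, compounds were tested; SYBR Green I in detergent lysis buffer stained parasite DNA overnight.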

The subject of a further assay is CP265. Summed up: as §1
For another assay, the system named is CP266. Summed up: as §1
Another assay concerns CP268. Put shortly: as §1
For the next assay, the system named is CP269. Put shortly:
as §1

The test system of a further assay is CP286. Put shortly:
as §1

The next assay concerns CP291. Put shortly:
as §1

The subject of another assay is CP305. Put shortly:
as §1

In the next assay the test system is CP315. Put shortly:
as §1

The subject of the next assay is CP325. Put shortly: as §1
For the next assay, the system named is CP329. Put shortly:
as §1

The next assay deals with CP335. Put shortly: as §1
In another assay the test system is DFO2036. Summed up: as §1
Another assay has as its system DIV30. Put shortly: as §1
The test system of a further assay is Dd2. Put shortly: as §1
In another assay the test system is CP297. Summed up: as §1
The next assay has as its system DIV14. Put shortly: as §1
The next assay deals with DIV17. Put shortly: as §1
A further assay has as its system ECU. Summed up:
as §1

The next assay concerns CP260. Put shortly: as §1

Inconclusive results are not listed. Activity calls are given as the source filed them. Calls come from the whole dose curve; as a rule, active = well fitted inhibition curve with a large enough effect; inconclusive = small, poorly fitted or top-dose-only effect; inactive = flat fitted curve, though single readings scatter.
Potency is the fitted concentration of half-maximal effect.

Regarding `C[C@H]1CCC[C@H](O)CCCCCc2cc(O)cc(O)c2C(=O)O1`, the Potency result in the assay with CP262, in the assay with CP265, in the assay on CP266, in the assay with CP268, in the assay with CP269 and with CP286 was “inactive” each time. The Potency result in the assay with CP291, with CP305, in the assay with CP315, in the assay with CP325, in the assay on CP329 and in the assay on CP335 was “inactive” in each case. In addition, the Potency entry in the assay on DFO2036, in the assay on DIV30 and with Dd2 was “inactive” in each case.

As for `COC([CH2][Hg])CNC(=O)c1ccccc1OCC(=O)O` (centres undefined), the Potency entry in the assay with CP262, in the assay on CP265, in the assay with CP266, in the assay with CP268, with CP269 and in the assay with CP286 was “inactive” throughout. Further, the Potency result in the assay with CP291, with CP297, in the assay on CP305, in the assay with CP315, with CP325 and in the assay on CP329 was “inactive” each time. Further, the Potency result in the assay with CP335, with DFO2036, in the assay with DIV14, in the assay on DIV17, with DIV30 and with Dd2 was “inactive” each time. Besides, in the assay on ECU, the Potency result is “inactive”.

Consider `C/C(=C\c1csc(C)n1)[C@@H]1C[C@@H]2O[C@]2(C)CCC[C@H](C)[C@H](O)[C@@H](C)C(=O)C(C)(C)[C@@H](O)CC(=O)O1`, for which the Potency in the assay with CP260 was 2.2 nM (active); in the assay with CP265, 0.004 µM (active); in the assay with CP269 it was 3.8 nM (active); with CP286, 0.0018 µM (active); in the assay with CP291 it was 0.0021 µM (active); in the assay with CP297, 0.0043 µM (active). In addition, the Potency in the assay with CP315 is 2.4 nM (active); in the assay on CP325, 0.0027 µM (active); in the assay with CP329 it was 0.0034 µM (active); in the assay on CP335, 1.2 nM (active); in the assay on DFO2036, 0.0032 µM (active); with DIV14 it was 0.0034 µM (active). Also, the Potency is 0.0034 µM (active) with DIV17, 0.0048 µM (active) in the assay on DIV30, 0.0013 µM (active) in the assay on Dd2 and 0.0045 µM (active) with ECU.

Take `c1ccc2cc(CC3=NCCN3)ccc2c1`: the Potency entry in the assay on CP260, in the assay on CP262, with CP265, with CP268, in the assay on CP269 and with CP286 was “inactive” each time. Moreover, the Potency entry in the assay on CP291, with CP297, in the assay on CP305, in the assay with CP315, in the assay with CP325 and in the assay on CP329 was “inactive” in each case. The Potency result in the assay with CP335, with DFO2036, in the assay on DIV17, in the assay on DIV30, in the assay with Dd2 and with ECU was “inactive” each time.

As to `N#CC1(N2CCCCC2)CCCCC1`, the Potency entry with CP262, with CP265, with CP266, with CP268, with CP269 and in the assay with CP286 was “inactive” throughout. Besides, the Potency result with CP291, in the assay with CP297, in the assay on CP305, with CP315, in the assay on CP325 and in the assay on CP329 was “inactive” throughout. The Potency result in the assay with CP335, in the assay on DFO2036, in the assay on DIV14, in the assay with DIV17, with DIV30 and in the assay with Dd2 was “inactive” in each case. The Potency result in the assay on ECU is “inactive”.

Turning to `O=C1CN=C(c2ccccc2)c2cc(Cl)ccc2N1CC1CC1`, the Potency result in the assay on CP262, in the assay with CP265, in the assay on CP266, with CP268, in the assay with CP269 and with CP291 was “inactive” throughout. In addition, the Potency result with CP297, with CP305, in the assay with CP315, in the assay with CP325, with CP329 and in the assay on DFO2036 was “inactive” in each case. Further, the Potency entry in the assay with DIV14, in the assay on DIV30, in the assay on Dd2 and with ECU was “inactive” in each case.

Turning to `CCC1(CC)C(=O)NC(=O)N(C)C1=O`, the Potency result in the assay on CP260, in the assay on CP262, in the assay with CP265, in the assay with CP268, in the assay on CP269 and in the assay on CP286 was “inactive” throughout. Also, the Potency entry in the assay with CP291, with CP297, in the assay on CP305, in the assay on CP315, in the assay with CP325 and in the assay with CP329 was “inactive” in each case. The Potency result in the assay on CP335, with DFO2036, in the assay with DIV14, with DIV30, in the assay with Dd2 and in the assay with ECU was “inactive” in each case.

In the case of `CN1CCCC(=C(c2cccs2)c2cccs2)C1`, the Potency result in the assay with CP266, in the assay with CP269, in the assay with CP315 and with ECU was “inactive” in each case. For the same compound, the values for the Potency in the assay with DIV17 and in the assay with Dd2 were 6.75 µM (active) and 11.2 µM (active), respectively.

As to `CN1[C@@H]2CC[C@H]1CC(OC1c3ccccc3CCc3ccccc31)C2` (some centres undefined), the Potency result in the assay with CP262, with CP265, with CP266, in the assay with CP268, in the assay on CP269 and in the assay with CP291 was “inactive” each time. In addition, the Potency entry with CP305, in the assay on CP315, with CP325, with CP329, in the assay on CP335 and with DIV30 was “inactive” each time. In addition, the Potency is 1.81 µM (active) in the assay with DIV14, 1.81 µM (active) in the assay on DIV17 and 3.55 µM (active) with ECU.

For the compound `Oc1cccc[c]1[Hg][Cl]`, the Potency in the assay on CP260 is 5620 nM (active); in the assay on CP265 it was 10 µM (active); in the assay on CP266 it was 9.53 µM (active); in the assay with CP268, 7.57 µM (active); with CP269 it was 4260 nM (active); in the assay on CP286 it was 7.94 µM (active). Further, the Potency in the assay on CP291 is 10.7 µM (active); in the assay with CP297, 13.5 µM (active); with CP305, 6.01 µM (active); with CP325 it was 12 µM (active); in the assay on CP329, 9.53 µM (active); in the assay on DFO2036, 5.62 µM (active). Further, the Potency in the assay with DIV14 was 4.78 µM (active); in the assay on DIV17, 5.36 µM (active); with DIV30 it was 9.53 µM (active); in the assay with Dd2, 2.51 µM (active); in the assay with ECU, 3.55 µM (active).

As to `C[C@]12CCC(=O)C[C@@H]1CC[C@@H]1[C@@H]2CC[C@]2(C)[C@@H](O)CC[C@@H]12`, the Potency result with CP262, with CP265, in the assay on CP266, with CP268, in the assay on CP269 and with CP286 was “inactive” each time. Further, the Potency result in the assay on CP291, in the assay on CP297, in the assay on CP305, in the assay with CP315, in the assay with CP325 and in the assay on CP329 was “inactive” throughout. The Potency entry in the assay on CP335, in the assay with DFO2036, with DIV14, in the assay on DIV17, in the assay on DIV30 and with Dd2 was “inactive” each time. For the same compound, the Potency entry with ECU was “inactive”.

Turning to `[Cl-].[Cl-].[Hg+2]`, the Potency result with CP262 and in the assay with CP266 was “inactive” in each case. Besides, the Potency is 11.2 µM (active) in the assay on DFO2036, 15.1 µM (active) in the assay on DIV30, 12.6 µM (active) in the assay with Dd2 and 6.31 µM (active) with ECU.

On to `O=c1c2ccccc2[se]n1-c1ccccc1`, for which the Potency entry with CP260, in the assay with CP262, with CP266, in the assay with CP268, in the assay with CP269 and with CP291 was “inactive” throughout. The Potency entry with CP297, in the assay with CP305, in the assay on CP315, with CP325, in the assay with CP329 and in the assay on DIV30 was “inactive” in each case.

Consider `[N-]=[N+]=CC(=O)OCC(N)C(=O)O` (centres undefined), for which the Potency result with CP262, in the assay on CP265, in the assay with CP266, with CP268, in the assay on CP269 and in the assay on CP286 was “inactive” each time. The Potency result with CP291, with CP297, in the assay with CP305, in the assay on CP315, in the assay on CP325 and in the assay on CP329 was “inactive” in each case. The Potency entry with CP335, in the assay with DFO2036, with DIV14, with DIV17, in the assay with DIV30 and in the assay on Dd2 was “inactive” each time. Further, in the assay on ECU, the Potency result is “inactive”.

For the compound `C[N+]1(C)CCCCC1COC(=O)C(O)(c1ccccc1)c1ccccc1` (centres undefined), the Potency entry with CP262, with CP265, in the assay on CP266, in the assay on CP268, in the assay with CP269 and with CP286 was “inactive” each time. The Potency entry in the assay with CP291, in the assay on CP297, in the assay on CP305, in the assay with CP315, in the assay on CP325 and in the assay on CP329 was “inactive” in each case. Also, the Potency result in the assay with CP335, in the assay on DFO2036, with DIV14, in the assay with DIV17, in the assay with DIV30 and in the assay on Dd2 was “inactive” throughout. The Potency entry with ECU is “inactive”.
